Screens from PubChem BioAssay.
D2 antag = antagonists of human D2 dopamine receptor; P14416; HEK293 TREx D2 cells, calcium flux, dopamine EC80; inhibition, % at 10 µM; actives 2% (n = 340,000); AID 485344; in the data active = inhibition above about 30%; inactive = below that, where a call was filed; note: 0% is about no effect
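Calcium flux kinetic readout in an inducible HEK293 TREx D2 line plated overnight at 30 C. After 180 s compound exposure, an EC80 dopamine challenge follows with another 180 s kinetic read to detect antagonism.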
D2 PAM-1 = positive allosteric modulators of human D2 dopamine receptor; actives 0.34% (n = 340,000); HEK293 T-REx D2, calcium flux, EC20 dopamine potentiation; P14416; AID 485347; potentiation, % at 10 µM;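 active = potentiation over 3 SD above the plate norm, cut at about 30% in these data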; note: 0% is about no effect
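Calcium flux readout, no-wash dye, 1 read/s. Inducible HEK293 Trex D2 line, overnight 30 C. Compound alone 180 s (agonist flags), then EC20 dopamine, another 180 s to score potentiation.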
D2 ag-1 = activates the human D2 dopamine receptor | P14416 | DiscoveRx PathHunter D2 beta-arrestin, luminescence, 90 min; 100% = 57 uM dopamine signal | actives 0.084% (n = 360,000) | activation, % (no concentration beside the values); in the data active = activation above about 40%; inconclusive = between about 15% and that limit
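DiscoveRx PathHunter D2 beta-arrestin cells (2,100/well) attached overnight, then compound-stimulated 90 min at 37 C in HBSS/10 mM HEPES/0.1% Tween-20 buffer; beta-galactosidase complementation read by luminescence after 1 h at ambient temperature. Dopamine 57 uM final (EC100) as control.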
D2 ag-2 = agonists of human D2 dopamine receptor | P14416 | HEK293 T-REx D2 cells, calcium flux agonist mode | activation, % at 2 µM | actives 0.53% (n = 340,000) | AID 485358;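 active = activation over 3 SD above normal in the single-dose calcium agonist read, cut at about 30% in these data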; note: 0% is about no effect
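Agonism is scored from calcium flux in a force-coupled, inducible HEK293 cell line expressing D2, read kinetically for 180 s after compound addition against dopamine controls.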
D2 PAM-2 = positive allosteric modulators of human D2 dopamine receptor; P14416; DiscoveRx D2 beta-arrestin cells, luminescence, 90 min; 100% = 57 uM dopamine signal; potentiation, % (no concentration beside the values); actives 0.23% (n = 360,000); in the data active = potentiation above about 50%; inconclusive = mostly about 30% to 49%
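D2 cells co-treated with compound plus 50 nM dopamine (EC20) for 90 min at 37 deg C to detect potentiation. Beta-arrestin recruitment was read as enzyme-fragment luminescence after 1 h at ambient temperature. Full response was set by 57 uM dopamine.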
D3 arrestin ag = confirmation of human D3 dopamine receptor agonists, beta-arrestin. shares compounds with D2 ag-2. DiscoveRx D3 beta-arrestin cells, luminescence, 90 min. Potency, µM (top dose mostly 76.9 µM), for the others: at the highest dose activation, most hits filed as activators. actives 4% (n = 2,300);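 note: potency is the fitted concentration of half-maximal effect; 100% = dopamine control response; nearly all actives have a fitted effect of over 70% in size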
Target sequence (P35462 whole entry, looked up): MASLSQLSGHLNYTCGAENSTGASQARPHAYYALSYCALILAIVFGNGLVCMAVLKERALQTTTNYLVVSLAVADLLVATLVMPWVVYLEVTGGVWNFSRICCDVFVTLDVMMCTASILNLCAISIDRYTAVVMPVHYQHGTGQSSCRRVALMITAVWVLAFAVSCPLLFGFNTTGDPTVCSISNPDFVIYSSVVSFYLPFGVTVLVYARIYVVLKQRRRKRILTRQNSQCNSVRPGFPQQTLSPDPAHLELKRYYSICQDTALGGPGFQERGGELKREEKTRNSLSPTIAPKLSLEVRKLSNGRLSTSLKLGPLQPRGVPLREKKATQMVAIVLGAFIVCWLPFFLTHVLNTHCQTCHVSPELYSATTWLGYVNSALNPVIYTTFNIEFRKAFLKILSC
D2 ag-3 = activates human D2 dopamine receptor in D3 counterscreen | shares compounds with D2 ag-2 | DiscoveRx PathHunter D2 beta-arrestin, luminescence, 90 min; response scale: percent relative to full dopamine signal | Potency, µM (top dose mostly 76.9 µM), without a hit: at the highest dose activation, hits mostly activators | actives 5.9% (n = 2,300); note: potency is the fitted concentration of half-maximal effect; % of control where 0% means no effect; nearly all actives have a fitted effect of over 70% in size
An asterisk follows results filed as active; ? = inconclusive; nt = no result given. Only some compounds are listed: those with a hit (about 2.4% of all), similar ones and a draw of the others. Unless noted, calls come from the whole dose curve; as a rule, active = well fitted activation curve with a large enough effect; inconclusive = small, poorly fitted or top-dose-only effect; inactive = flat fitted curve, though single readings scatter.

SMILES	D2 antag	D2 PAM-1	D2 ag-1	D2 ag-2	D2 PAM-2	D3 arrestin ag	D2 ag-3
CC#CCC(CC#CC)c1nc2ccccc2c(=O)n1N	-15	-8	-5	-1	-3	-11%	-4%
COc1ccccc1NC(=O)c1ccc(NC(=O)CN2CCN(C(=O)c3ccco3)CC2)cc1	41*	-7	11	51*	19	?	20%
CC(=O)c1cccc(NS(=O)(=O)c2c(C)nc3sc(C)cn3c2=O)c1	nt	0	nt	0	nt	nt	nt
N#CCN=C(c1ccccc1)c1ccccc1	20	-8	-8	0	-8	-10%	-3%
Cc1cccc(C)c1NC(=O)C[n+]1cc(-c2ccccc2)n2c1CCC2	28	-25	7	75*	0	-10%	12%
Cc1ccccc1OCCC(=O)OCC(=O)NNC(=O)c1cccs1	nt	nt	6	nt	-4	-5%	4%
COc1cc(/C=C/C(O)=C/C(=O)/C=C/c2ccc(O)cc2)ccc1O	-12	-12	-5	48*	-6	-8%	-4%
COc1ccc(CCNC(=O)c2nonc2N)cc1OC	7	-1	1	0	-15	nt	nt
Cc1nn(-c2ccccc2)c(C)c1/C=N/N1CCN(c2ccccn2)CC1	16	2	9	19	-2	?	17%
COc1cc(NC(=O)CN2C(=O)c3ccccc3Sc3ccc(C(=O)N4CCCC4)cc32)cc(OC)c1	nt	-1	nt	0	nt	nt	nt
CC(=O)N1c2ccccc2C(=O)C1N1CCN(c2ccccc2F)CC1 (stereo not given)	nt	3	nt	nt	nt	nt	nt
CCOc1cc(C(=O)N2CC(=O)Nc3ccc(C)cc3C2c2ccccc2)cc(OCC)c1OCC (stereo not given)	nt	5	nt	1	nt	nt	nt
CCCCOC(=O)c1ccc(NC(=O)CN2C(=O)NC3(CCCCCC3)C2=O)cc1	2	5	-2	1	-1	nt	nt
COc1cccc(NC(=O)CN2C(=O)CSc3ccc(S(=O)(=O)N4CCCC4)cc32)c1	nt	-2	nt	-2	nt	nt	nt
Clc1nnc(NN=C2CCCC2)c2ccccc12	2	-20	-4	61*	0	-4%	-7%
Cc1ccc(NC(=O)CN2C(=O)C(c3ccccc3)=NC2(C)C)cc1C	nt	10	nt	0	nt	nt	nt
CC(C)C[C@@H](CO)N1CCN(Cc2ccccc2)CCC1=O	nt	1	-3	nt	-9	nt	nt
CC(C)C[C@@H](CO)N1CCN(CCCc2ccccc2)CCC1=O	35*	8	-2	-1	-7	-1%	18%
CCc1cc(C(=O)NNC(=O)CCl)sc1C	2	9	5	-1	-8	nt	nt
Cc1cc(C(=O)NNC(=O)CCN2CCN(c3ccccc3)CC2)c2ccccc2n1	67*	-24	4	72*	-2	16%	?
O=C(c1cccc(C(F)(F)F)c1)C1CCCN(C(=O)Cn2cncn2)C1 (stereo not given)	-4	-5	-8	0	-11	nt	nt
Cc1ccccc1NC(=O)CN(C)S(=O)(=O)c1cccc2nsnc12	nt	7	nt	nt	nt	nt	nt
Cc1ccccc1CCNCc1c(C(=O)O)c(C)n(Cc2c(F)cccc2Cl)c1C	nt	-3	nt	0	nt	nt	nt
O=C(c1ccnc(Cl)c1)N1CCCC(N2CCN(c3ccccc3F)CC2)C1 (stereo not given)	25	-6	3	24	0	19%	19%
COc1ccc(CCNC(=O)c2cc(C3CC3)on2)cc1OC	-4	-1	-4	0	-3	-10%	0%
SMILES	D2 antag	D2 PAM-1	D2 ag-1	D2 ag-2	D2 PAM-2	D3 arrestin ag	D2 ag-3
Cc1ccc(CNC(=O)c2oc3c(c2C)-c2nn(Cc4ccc(Cl)cc4)cc2CC3)cc1	nt	-11	nt	1	nt	nt	nt
CCCN1CCN(C(=O)Cn2ncc3c4ccccc4n(Cc4cccc(Cl)c4)c3c2=O)CC1	nt	4	nt	0	nt	nt	nt
COc1ccccc1N1CCN(c2cc(C)nc3nncn23)CC1	nt	2	nt	nt	nt	nt	nt
CCc1cccc(C)c1NS(=O)(=O)c1cc2[nH]c(=O)c(=O)[nH]c2cc1C	nt	1	nt	-1	nt	nt	nt
CCCn1c(NCc2ccccc2C)nc2ccccc21	nt	-20	nt	2	nt	nt	nt
Cc1ccc(C(=O)NCCc2ccc(S(N)(=O)=O)cc2)cc1[N+](=O)[O-]	17	-22	-5	29	-1	-19%	-5%
COC(=O)c1cc(S(=O)(=O)N2CCC(c3ccccc3)C2)c[nH]1 (stereo not given)	13	-25	1	0	-7	nt	nt
COc1ccc(OCc2cc(C(=O)NC3CCc4ccccc43)no2)c(Cl)c1 (stereo not given)	-12	-23	-1	58*	-12	-3%	-1%
COc1ccc(CNC(=O)c2sc3nc[nH]c(=O)c3c2C)cc1	nt	-6	nt	0	nt	nt	nt
CN(CCCOc1ccccc1F)Cc1ccccc1	19	-22	-1	-1	-5	nt	nt
Cc1cc2oc(C(=O)N(Cc3ccccc3F)C3CCS(=O)(=O)C3)c(C)c2cc1Cl (stereo not given)	nt	4	nt	2	nt	nt	nt
c1ccc(CCNCC2COc3ccccc3O2)cc1 (stereo not given)	24	-22	4	32*	-13	2%	3%
Brc1cccc(-c2nnc(CN3CCN(c4ccccn4)CC3)o2)c1	nt	-4	nt	19	nt	nt	nt
COc1cc(NC(=O)CCN2CCN(c3ccccc3F)CC2)cc(OC)c1	40*	-11	10	31*	-16	?	21%
Cc1ccc(-c2nn(-c3ccccc3)cc2CO)cc1	2	17	-2	0	-3	nt	nt
CCN1CCN(c2ncnc3sc(C)c(-c4ccccc4)c23)CC1	-15	nt	?	18	12	5%	18µM*
COC(=O)CCN(C(=O)C1C2CC3CC(C2)CC1C3)c1ccccn1 (stereo not given)	14	-7	?	41*	0	1%	?
COc1ccc2c(c1)c(=O)c(S(=O)(=O)c1ccc(C)c(C)c1)cn2CC(=O)Nc1ccccc1	nt	-25	nt	0	nt	nt	nt
CCCN1C(=O)/C(=C\C=C2\N(CC)c3ccccc3C2(C)C)SC1=S	1	-9	-1	22	-8	nt	nt
CCCCOc1cccc(C(=O)N(Cc2ccc(N(C)C)cc2)C2CCS(=O)(=O)C2)c1 (stereo not given)	nt	-12	nt	0	nt	nt	nt
